From article PMC5540273 (PLoS ONE, 2017)
“And” between values parts separate entries of the source, which are not always exact repeats. Equal entries are not always repeated. Where two headings read alike, the source gives them in different places.

Key:
CAMK2D = details: concentration: 1 μM, replicates: in singlicate; n = 1
CAMK2G = details: concentration: 1 μM, replicates: in singlicate, n = 1
CAMK4 = details: concentration: 1 μM, replicates: in singlicate; n = 1
CAMKK1 = details: concentration: 1 μM, replicates: in singlicate; n = 1
CAMKK2 = details: concentration: 1 μM, replicates: in singlicate; n = 1
CASK = details: concentration: 1 μM, replicates: in singlicate; n = 1
CDC2L1 = test system: T1, CDC2L1; details: concentration: 1 μM, replicates: in singlicate; n = 1
T1 construct: gene CDK11B

CDC2L2 = details: concentration: 1 μM, replicates: in singlicate, n = 1
CDC2L5 = test system: T2, CDC2L5; details: concentration: 1 μM, replicates: in singlicate, n = 1
T2 construct: gene CDK13

CDK11 = test system: T3, CDK11; details: concentration: 1 μM, replicates: in singlicate, n = 1
T3 construct: gene CDK19
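Note: KINOMEscan kinase panel screen.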

SMILES | %Inh (CAMK2D) [%] | %Inh (CAMK2G) [%] | %Inh (CAMK4) [%] | %Inh (CAMKK1) [%] | %Inh (CAMKK2) [%] | %Inh (CASK) [%] | %Inh (CDC2L1) [%] | %Inh (CDC2L2) [%] | %Inh (CDC2L5) [%] | %Inh (CDK11) [%] | %Inh (CAMK2G; 1 µM) | %Inh (CDC2L2; 1 µM) | %Inh (CDC2L5; 1 µM) | %Inh (CDK11; 1 µM)
Cn1cc(-c2ccc3c(c2)CCN3C(=O)Cc2cccc(C(F)(F)F)c2)c2c(N)ncnc21 [GSK2606414] | 0 | 5 | 0 | 7 | 0 | 75 | 0 | 0 | 0 | 37 | – | – | – | –
Clc1cc(Nc2ncnc3cc[nH]c23)ccc1OCc1ccccn1 | 19 | 0 | 0 | 0 | 0 | 0 | 12 | 15 | 0 | 29 | – | – | – | –
COc1ccc(-c2nc3n(c2-c2ccncc2)CCC3)cc1 [SKF-104493] | 0 | – | 0 | 0 | 0 | 0 | 0 | – | – | – | 0% and 2% | 6% and 13% | 18% and 0% | 5% and 7%
O=c1cc(N2CCOCC2)nc2n(Cc3cccc(Cl)c3)ccn12 [GSK2296823] | 0 | 3 | 0 | 17 | 0 | 3 | 0 | 6 | 0 | 0 | – | – | – | –
CC(C)(C)OC(=O)NC1CCCN(c2cc(-c3ccc4c(N)n[nH]c4c3)nc(N)n2)C1 (centres unmarked) [GSK2286096] | 16 | 18 | 0 | 0 | 32 | 2 | 8 | 0 | 0 | 38 | – | – | – | –
CCc1nc(-c2cccc(C)c2)c(-c2ccnc(NC(=O)c3ccccc3)c2)s1 | 0 | 10 | 0 | 4 | 7 | 0 | 11 | 2 | 12 | 5 | – | – | – | –
COc1ccc(NC(=O)c2ccc(-c3cc(-c4nnc(C)o4)ccc3C)cc2)cc1 [GW595885] | 0 | 8 | 0 | 0 | 0 | 21 | 0 | 0 | 0 | 0 | – | – | – | –
O=C(NCCCN1CCCC1=O)c1cnc(NCc2cc(Cl)ccc2Cl)nc1NC1CCNCC1 | 0 | 0 | 0 | 4 | 1 | 78 | 0 | 0 | 0 | 4 | – | – | – | –
CN1c2ccc(-c3ccc(C(=O)NCCO)cc3)cc2-c2[nH]ncc2S1(=O)=O | 24 | 21 | 0 | 22 | 37 | 48 | 0 | 0 | 2 | 11 | – | – | – | –
Cl.Cn1ccc(-c2cccc(Nc3ccnc4cc(-c5nccs5)ccc34)c2)n1 [GW525701] | 26 | 21 | 0 | 25 | 20 | 2 | 0 | 0 | 0 | 3 | – | – | – | –
CCC(CC)(CC)n1cnc2c(N)ncnc21 [SKF-97620] | 0 | 0 | 8 | 0 | 0 | 42 | 0 | 0 | 20 | 0 | – | – | – | –
Fc1ccc(-c2ncn(CCCNCc3ccccc3)c2-c2ccncc2)cc1 | 0 | 0 | 4 | 0 | 0 | 27 | 0 | 0 | 18 | 0 | – | – | – | –
Cl.Cl.c1ccc(-c2cc3ccncc3cc2OC2CCNCC2)cc1 [GSK1122999] | 26 | 20 | 43 | 0 | 30 | 16 | 15 | 5 | 0 | 12 | – | – | – | –
Fc1cccc(COc2ccc(Nc3ncnc4nn5ccccc5c34)cc2Cl)c1 [GW689066] | 0 | 10 | 0 | 5 | 0 | 0 | 0 | 0 | 0 | 2 | – | – | – | –
Fc1ccc(Nc2nccc(-c3c(-c4ccc(Cl)cc4)nn4ncccc34)n2)cc1F [GW829058] | 0 | 2 | 0 | 2 | 5 | 26 | 6 | 11 | 30 | 18 | – | – | – | –
Clc1cccc(-c2nc(Nc3ccncc3)c3ccccc3n2)c1 [GW873004] | 0 | 0 | 27 | 11 | 0 | 0 | 0 | 7 | 15 | 2 | – | – | – | –
CCc1nc(-c2cccc(N(C)S(=O)(=O)c3ccccc3)c2)c(-c2ccnc(Nc3ccc(N4CCN(C(C)=O)CC4)nc3)n2)s1 [GSK1645895] | 24 | 37 | 0 | 30 | 32 | 5 | 11 | 16 | 0 | 6 | – | – | – | –
